The values below come from PubChem BioAssay.

The assay deals with Follistatin (Homo sapiens) (UniProt P19883). Nature of the assay: follistatin binders on small-molecule microarrays, primary screen, biochemical, small-molecule microarray, 635/667 nm fluorescence (AID 1132). The conditions noted are these: FST binding, 635 nm fluorescence, higher = more signal.
Follistatin (Homo sapiens), sequence (P19883 whole entry, looked up): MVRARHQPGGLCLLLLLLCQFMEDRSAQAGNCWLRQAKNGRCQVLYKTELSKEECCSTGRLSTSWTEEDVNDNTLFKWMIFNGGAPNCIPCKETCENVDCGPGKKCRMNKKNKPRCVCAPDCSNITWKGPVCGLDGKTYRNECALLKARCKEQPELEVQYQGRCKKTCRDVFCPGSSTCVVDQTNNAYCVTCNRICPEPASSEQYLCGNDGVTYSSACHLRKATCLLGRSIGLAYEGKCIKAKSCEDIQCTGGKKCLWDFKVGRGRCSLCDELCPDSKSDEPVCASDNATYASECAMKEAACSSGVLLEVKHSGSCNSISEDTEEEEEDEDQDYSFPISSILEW
For the compound `CC(C)C(O)C1C=CC2C(=O)N(C)C(=O)C2N1Nc1ccccc1` (stereo not given), the composite z-score came to 0.828. For `C=CC[C@]12N=C(c3ccc(OCCCO)cc3)O[C@H]1c1ccccc1N(C)C2=O` the value was 1.46. For `CC(C)(C)OC(=O)CC[C@]1(C(=O)O)N=C(c2ccc(OCCCO)cc2)O[C@H]1c1ccccc1CN=[N+]=[N-]` the value was 0.467.

Turning to `COc1ccc(NN2C(C(O)c3ccco3)C=CC3C(=O)N(C4CCCCC4)C(=O)C32)cc1` (stereo not given), the composite z-score amounted to 1.25. As to `CCOC(=O)[C@H]1C/C=C/C[C@H](C(=O)OCC)C(=O)O[C@H]2[C@@H](OC)O[C@H](CO)[C@@H](OC(=O)CCc3ccccc3)[C@@H]2OC1=O`, the composite z-score was -0.502.

In turn, `COCCOC(=O)N1C(=O)[C@@]2(c3cc(C#CCNC(N)=O)ccc31)[C@H](C(=O)N1CCCCCCC1)[C@H]1C(=O)O[C@H](c3ccccc3)[C@H](c3ccccc3)N1[C@@H]2c1ccc(O)cc1` registered a composite z-score of 1.4. The compound `O=C1c2ccccc2[C@](Cc2ccccc2I)(C(=O)NCc2ccccc2)[C@H](c2ccc(CO)cc2)N1C1CCCCC1` had a composite z-score of 1.54. For `C=CCOC(=O)[C@H]1[C@@H]2C(=O)O[C@@H](c3ccccc3)[C@@H](c3ccccc3)N2[C@@H](c2ccc(OCCOC(=O)[C@H]3C[C@H]4C(=O)N[C@@H](Cc5ccccc5)C(=O)N4[C@H]3c3ccc(O)cc3)cc2)[C@]12C(=O)Nc1ccc(I)cc12` the value was 1.32; for `COCCCNC(=O)[C@@]1(Sc2ccc(C)cc2)CC(=O)N(Cc2cc(C(F)(F)F)cc(C(F)(F)F)c2)[C@@H]1c1ccc(CO)cc1`, 1.06; for `C=CCN1C(=O)[C@@]2(CCC(=O)OC(C)(C)C)N=C(c3ccc(OCCCO)cc3)O[C@H]2c2ccccc21`, 1.23. The compound `C=CCNC(=O)[C@@H]1[C@H]2C(=O)O[C@H](c3ccccc3)[C@H](c3ccccc3)N2[C@H](c2ccccc2OCCO)[C@@]12C(=O)N(C(=O)OCCOC)c1ccc(C#CC3=CCCCC3)cc12` showed a composite z-score of 1.01. For `COc1ccc(C(O)C2C=CC3C(=O)N(c4ccccc4)C(=O)C3N2Nc2ccc(C#N)cc2)c2ccccc12` (stereo not given) the value was 0.944; for `COCCOC(=O)N1C(=O)[C@@]2(c3cc(C#CC4(O)CCCCCC4)ccc31)[C@H](c1ccccc1OCCO)N1[C@H](c3ccccc3)[C@H](c3ccccc3)OC(=O)[C@H]1[C@@H]2C(N)=O`, 1.41. For `C[C@]1(C(=O)NC2CC2)c2ccccc2C(=O)N(Cc2ccc(OC(F)(F)F)cc2)[C@H]1c1ccc(CO)cc1` the value was -0.239; for `C#CCNC(=O)[C@H](Cc1ccccc1)NC(=O)[C@@H](N=[N+]=[N-])C(C)C`, 0.127. Take `CC(C)(C)OC(=O)CC[C@]1(C(=O)NCCN2CCOCC2)N=C(c2ccc(OCCCO)cc2)O[C@H]1c1ccccc1`: the composite z-score was -0.0269.

Take `[N-]=[N+]=NCc1ccccc1C[C@]1(C(=O)NCC(O)CO)N=C(c2ccc(OCCCO)cc2)O[C@H]1c1ccccc1CN=[N+]=[N-]` (stereo not given in full): the composite z-score came to 1.3. `COc1cc2c(cc1OC)CN(C(=O)[C@@H]1[C@H]3C(=O)O[C@H](c4ccccc4)[C@H](c4ccccc4)N3[C@H](c3ccccc3OCCO)[C@@]13C(=O)Nc1ccc(C#CC4(O)CCCCCC4)cc13)CC2` yielded a composite z-score of 0.954. For `C[C@@H](OCc1ccccc1)C1NC(=O)[C@@]23C(=O)N[C@@H](Cc4ccccc4)C2[C@H](C)[C@@]2(C)O[C@H]2C3/C=C/C/C=C\CNC(=O)CNC1=O` (stereo not given in full) the value was -0.237; for `COCCCNC(=O)[C@]1(CCC(=O)OC(C)(C)C)N=C(c2ccc(OCCCO)cc2)O[C@@H]1c1ccccc1`, 1.21; for `CN(C)C(=O)[C@@]1(Cc2ccccc2N=[N+]=[N-])COC(c2ccc(OCCCO)cc2)=N1`, 1.32. For `CCCc1cccc(=O)o1` the value was 0.793. For `CC(C)C[C@@H]1NC(=O)[C@H]2C[C@@H](C(=O)NCCCCCC[N+](C)(C)C)[C@@H](c3cccc(OCCO)c3)N2C1=O` the value was 1.43; for `[N-]=[N+]=Nc1ccccc1C[C@]1(C(=O)NCc2ccccc2)N=C(c2ccc(OCCCO)cc2)O[C@H]1c1ccccc1`, 1.13; for `C[C@@H]1ON(c2ccc(C(=O)OC(C)(C)C)cc2)[C@H](c2ccc(Br)cc2)[C@H]1C(=O)N1C(=O)OC[C@H]1Cc1ccccc1`, 0.7.
